Data taken from PubChem BioAssay (Tox21).
“And” between values parts separate entries of the source, which are not always exact repeats. Equal entries are not always repeated. Records with an inconclusive call do not appear. Some compounds were tested as several samples or in several runs, with calls that do not always agree. The source made the active and inactive calls. Unless noted, calls come from the whole dose curve; as a rule, active = well fitted curve in the direction sought with a large enough effect in the repeat runs; inconclusive = weak or mixed curves; inactive = no such curve, though single readings can be large; an effect the other way counts as inactive or inconclusive.

Key:
[1] = qHTS assay to identify small molecule antagonists of the estrogen receptor alpha (ER-alpha) signaling pathway using the BG1 cell line in the presence of 0.1 nM 17-beta-estradiol - cell viability counter screen (AID 1259241); note: nearly all actives have a fitted effect of over 40% in size
In short: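 Following 5 days in phenol red-free medium with charcoal-stripped serum, VM7Luc4E2 cells received test compounds alongside 0.1 nM 17beta-estradiol (final) at 37C for 22 hr. Live cells were then quantified via protease-substrate fluorescence.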

[2] = molecular target: Androgen receptor (Homo sapiens) (UniProt P10275); assay: qHTS assay to identify small molecule antagonists of the androgen receptor (AR) signaling pathway using the MDA cell line in the presence of 0.5 nM R1881 (AID 1259243); note: potency is the fitted concentration of half-maximal effect; nearly all actives have a fitted effect of over 50% in size
In short: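 Stably transfected MDA-kb2 cells express luciferase from an MMTV promoter bearing both AR and GR response elements. Compounds plus 0.5 nM R1881 (final) were incubated 16 hr at 37C without CO2, then luminescence measured.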

[3] = molecular target: Estrogen receptor (Homo sapiens) (UniProt P03372); assay: qHTS assay to identify small molecule antagonists of the estrogen receptor alpha (ER-alpha) signaling pathway using the BG1 cell line in the presence of 0.1 nM 17-beta-estradiol (AID 1259244); note: nearly all actives have a fitted effect of over 50% in size
In short: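 Antagonist mode: compounds in DMSO are pinned onto VM7Luc4E2 reporter cells, 0.1 nM final 17beta-estradiol is added, and after 22 h at 37C luciferase luminescence is measured with ONE-Glo.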

[4] = qHTS assay to identify small molecule HDAC inhibitors (AID 1259364);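 note: wild-type HCT-116 cells with endogenous class I/II HDAC activity; top concentration of the series differs between compounds; nearly all actives have a fitted effect of over 45% in size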
In short: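 Cells (HCT-116, wild type) are seeded at 1,500 per well, incubated overnight, treated with compound in DMSO for 2 hr, then developed with HDAC-Glo I/II reagent for 30 min at room temperature.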

[5] = qHTS assay to identify small molecule HDAC inhibitors - cell viability counter screen (AID 1259365); note: series mostly up to about 92 µM; nearly all actives have a fitted effect of over 50% in size
In short: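 HCT-116 wild-type, overnight attachment; 2hr drug exposure, 37C; CellTiter-Glo luminescent ATP readout after 30min RT.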

[6] = qHTS assay to identify small molecule agonists of the sonic hedgehog signaling (Shh) pathway - cell viability counter screen (AID 1259366); note: nearly all actives have a fitted effect of over 50% in size; note: potency is the fitted concentration of half-maximal effect
In short: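 Compounds in DMSO were pin-transferred onto 3T3 Gli1-Luc cells that had settled 4hr; plates then stood 24hr at 37C and 5% CO2. One hour before the end, CellTiter-Fluor was added and fluorescence recorded.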

[7] = qHTS assay to identify small molecule antagonists of the sonic hedgehog signaling (Shh) pathway - cell viability counter screen (AID 1259367); note: nearly all actives have a fitted effect of over 55% in size
In short: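 Viability was read by CellTiter-Fluor fluorescence in the same wells, reagent added 23 hr into compound treatment and incubated 1 hr at 37C. The 3T3 Gli1-Luc reporter cells (2,000/well) received conditioned medium after compound and ran 24 hr.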

[8] = qHTS assay to identify small molecule agonists of the sonic hedgehog signaling (Shh) pathway (AID 1259368; calls by dose curve;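 note: NIH/3T3-derived 3T3Gli1-Luc cells carrying a stable Gli1-driven firefly luciferase reporter; series mostly up to about 92 µM; nearly all actives have a fitted effect of over 15% in size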)
In short: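 Cells of a mouse NIH/3T3 clone stably expressing luciferase under the Gli1 transcriptional response element are exposed to test chemicals for 24 hr at 37 C. Pathway activation is detected as a rise in luminescence.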

[9] = qHTS assay to identify small molecule antagonists of the sonic hedgehog signaling (Shh) pathway (AID 1259369; calls by dose curve; note: nearly all actives have a fitted effect of over 45% in size; note: potency is the fitted concentration of half-maximal effect)
In short: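 Cells are plated and held 4hr at 37 C, compounds (DMSO) are pinned in, conditioned medium is added to stimulate the pathway, and after 24hr luciferase reagent is added for 30min before luminescence is read.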

[10] = molecular target: Estrogen receptor beta (Homo sapiens) (UniProt Q92731); assay: qHTS assay to identify small molecule agonists of the estrogen receptor beta (ER-beta) signaling pathway (AID 1259377; active = well fitted activation curve with a large enough effect in the signal ratio in the repeat runs, not every such curve was filed as active; the % refers to the signal ratio)
In short: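 qHTS in ER-beta-UAS-bla HEK293T cells: 6 hr settling, then 16 hr compound at 37C, then LiveBLAzer substrate 2 h at RT before fluorescence reading.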

[11] = molecular target: Estrogen receptor beta (Homo sapiens) (UniProt Q92731); assay: qHTS assay to identify small molecule antagonists of the estrogen receptor beta (ER-beta) signaling pathway (AID 1259378; active = well fitted inhibition curve with a large enough effect in the signal ratio in the repeat runs, not every such curve was filed as active; the % refers to the signal ratio)
In short: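 Antagonist mode: compounds added to beta-lactamase reporter HEK293T ER-beta-UAS cells stimulated with E2 (1nM final), 16 hr at 37C. LiveBLAzer B/G FRET substrate, 2 hours room temperature, fluorescence read-out.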

[12] = qHTS assay to identify small molecule agonists of the androgen receptor (AR) signaling pathway in the presence of an antagonist - cell viability counter screen (AID 1259379); note: nearly all actives have a fitted effect of over 25% in size; note: potency is the fitted concentration of half-maximal effect
In short: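 Cytotoxicity is assessed by CellTiter-Fluor in MDA-kb2 cells carrying an MMTV-driven luciferase reporter. Cells receive 3.0uM nilutamide plus compounds at 15 concentrations and incubate 16 hr at 37C without CO2 before fluorescence reading.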

[13] = qHTS assay to identify small molecule agonists of the estrogen receptor beta (ER-beta) signaling pathway - cell viability counter screen (AID 1259380); note: nearly all actives have a fitted effect of over 30% in size
In short: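 Cytotoxicity is measured in parallel with the reporter screen: after 16 hr compound exposure at 37C and a 2 hr LiveBLAzer step, CellTiter-Glo is added to the same ER-beta-UAS-bla HEK293T wells and luminescence read after 30 min.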

[14] = qHTS assay to identify small molecule antagonists of the estrogen receptor beta (ER-beta) signaling pathway - cell viability counter screen (AID 1259382);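 note: HEK293T cells carrying ER-beta-UAS-bla reporter stimulated with estradiol; series mostly up to about 92 µM; nearly all actives have a fitted effect of over 55% in size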
In short: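 Cytotoxicity counter screen multiplexed with the beta-lactamase antagonist assay: GripTite HEK293T ER-beta-bla cells were treated 16 hr with test chemicals in the presence of 1nM 17-beta-estradiol, and viability was measured by CellTiter-Glo.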

[15] = molecular target: Estrogen receptor (Homo sapiens) (UniProt P03372); assay: qHTS assay to identify small molecule agonists of the estrogen receptor alpha (ER-alpha) signaling pathway in the presence of an antagonist (AID 1259383; calls by dose curve; note: top concentration of the series differs between compounds; nearly all actives have a fitted effect of over 15% in size)
In short: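 Agonist-mode confirmation in the presence of the ER antagonist ICI-182,780 at 10.0nM final. Breast-derived VM7Luc4E2 reporter cells were exposed to compounds for 22hr, and ERE-driven luciferase was quantified by luminescence.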

[16] = qHTS assay to identify small molecule agonists of the estrogen receptor alpha (ER-alpha) signaling pathway in the presence of an antagonist - cell viability counter screen (AID 1259386);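 note: series mostly up to about 92 µM; cells exposed to compounds for 22 h at 37 °C before the viability read; nearly all actives have a fitted effect of over 30% in size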
In short: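 Cytotoxicity was measured in parallel with the ERE-luciferase agonist screen, in the same wells. The cells were VM7Luc4E2, which endogenously express ER-alpha, and treatment was with compounds plus 10.0nM ICI-182,780 for 22hr.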

[17] = qHTS assay to identify small molecule antagonists of the androgen receptor (AR) signaling pathway using the MDA cell line in the presence of 0.5 nM R1881 - cell viability counter screen (AID 1259242); note: nearly all actives have a fitted effect of over 45% in size
In short: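 Steps: plate MDA-kb2 cells, rest 5 hr at 37C without CO2; pin in compounds in DMSO; add R1881 to 0.5 nM final; incubate 16 hr; add CellTiter-Fluor, 30 min; read fluorescence.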

[18] = qHTS assay to identify small molecule agonists or antagonists of the thyroid stimulating hormone receptor (TSHR) signaling pathway - wild type cell line counter screen (AID 1259384; calls by dose curve)
In short: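 Counter screen in untransfected Hek293: compounds (15-point titration, triplicate) plus phosphodiesterase inhibitor Ro20-1724 added after 18 h plating; 30 min RT. Intracellular cAMP via competitive d2/cryptate immunoassay, 1 h incubation.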

[19] = molecular target: Thyrotropin receptor (Homo sapiens) (UniProt P16473); assay: qHTS assay to identify small molecule antagonists of the thyroid stimulating hormone receptor (TSHR) signaling pathway (AID 1259385; calls by dose curve; note: nearly all actives have a fitted effect of over 20% in size)
In short: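 Antagonist mode: compound-treated TSHR-expressing HEK293 cells were stimulated with 1.5 ng/mL TSH (final) in presence of Ro20-1724 for 30 min at RT. HTRF cAMP detection after 1 h; each compound tested at 15 concentrations, triplicate.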

Measured: Potency

Estrogen receptor beta (Homo sapiens), sequence (Q92731 whole entry, looked up): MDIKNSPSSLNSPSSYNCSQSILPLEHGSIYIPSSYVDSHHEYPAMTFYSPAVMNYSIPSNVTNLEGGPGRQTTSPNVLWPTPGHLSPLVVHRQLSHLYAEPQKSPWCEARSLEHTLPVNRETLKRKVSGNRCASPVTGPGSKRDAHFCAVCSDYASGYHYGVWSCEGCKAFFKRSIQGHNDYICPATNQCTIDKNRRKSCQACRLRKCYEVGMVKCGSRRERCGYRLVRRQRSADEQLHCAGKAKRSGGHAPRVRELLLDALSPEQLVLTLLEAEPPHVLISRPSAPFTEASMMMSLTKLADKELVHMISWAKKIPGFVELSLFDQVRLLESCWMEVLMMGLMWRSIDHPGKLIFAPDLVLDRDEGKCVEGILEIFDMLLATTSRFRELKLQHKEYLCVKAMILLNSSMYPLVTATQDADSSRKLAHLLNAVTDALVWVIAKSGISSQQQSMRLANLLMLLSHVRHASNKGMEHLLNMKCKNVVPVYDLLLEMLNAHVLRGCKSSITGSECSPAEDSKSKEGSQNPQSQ
Estrogen receptor (Homo sapiens), sequence (P03372 whole entry, looked up): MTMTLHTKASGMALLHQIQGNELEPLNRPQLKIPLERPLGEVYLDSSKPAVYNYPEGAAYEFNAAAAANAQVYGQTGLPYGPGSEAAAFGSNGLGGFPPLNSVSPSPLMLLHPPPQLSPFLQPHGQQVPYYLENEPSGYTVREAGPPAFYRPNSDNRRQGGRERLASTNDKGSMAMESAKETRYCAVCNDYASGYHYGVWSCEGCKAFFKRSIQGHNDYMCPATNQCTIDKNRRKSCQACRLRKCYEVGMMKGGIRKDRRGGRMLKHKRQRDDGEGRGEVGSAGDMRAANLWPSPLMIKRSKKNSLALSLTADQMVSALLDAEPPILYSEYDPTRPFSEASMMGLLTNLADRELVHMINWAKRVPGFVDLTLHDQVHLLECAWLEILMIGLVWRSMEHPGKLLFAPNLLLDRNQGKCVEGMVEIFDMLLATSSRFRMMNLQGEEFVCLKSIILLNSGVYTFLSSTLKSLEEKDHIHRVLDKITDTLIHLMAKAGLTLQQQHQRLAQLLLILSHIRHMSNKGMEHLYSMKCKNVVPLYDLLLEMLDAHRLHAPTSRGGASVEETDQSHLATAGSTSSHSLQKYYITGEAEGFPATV
Thyrotropin receptor (Homo sapiens), sequence (P16473 whole entry, looked up): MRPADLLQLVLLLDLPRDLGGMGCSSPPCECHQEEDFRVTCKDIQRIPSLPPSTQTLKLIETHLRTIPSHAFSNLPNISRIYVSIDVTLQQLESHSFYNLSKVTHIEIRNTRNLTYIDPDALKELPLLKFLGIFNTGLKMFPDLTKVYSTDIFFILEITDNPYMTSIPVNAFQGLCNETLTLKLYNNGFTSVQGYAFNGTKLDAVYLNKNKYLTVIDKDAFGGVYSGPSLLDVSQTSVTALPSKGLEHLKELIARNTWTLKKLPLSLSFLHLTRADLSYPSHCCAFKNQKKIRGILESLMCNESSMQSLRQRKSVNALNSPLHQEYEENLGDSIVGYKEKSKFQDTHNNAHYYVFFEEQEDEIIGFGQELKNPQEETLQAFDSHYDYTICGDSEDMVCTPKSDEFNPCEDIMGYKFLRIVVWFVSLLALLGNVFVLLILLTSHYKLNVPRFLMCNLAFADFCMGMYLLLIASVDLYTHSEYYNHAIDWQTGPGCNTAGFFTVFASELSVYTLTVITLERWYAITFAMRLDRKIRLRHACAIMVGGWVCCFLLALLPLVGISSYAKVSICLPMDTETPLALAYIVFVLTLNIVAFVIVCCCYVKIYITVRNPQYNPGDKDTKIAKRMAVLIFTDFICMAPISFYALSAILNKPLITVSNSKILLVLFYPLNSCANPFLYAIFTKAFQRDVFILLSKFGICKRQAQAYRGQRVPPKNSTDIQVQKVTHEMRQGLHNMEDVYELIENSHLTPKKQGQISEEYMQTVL
Androgen receptor (Homo sapiens), sequence (P10275 whole entry, looked up): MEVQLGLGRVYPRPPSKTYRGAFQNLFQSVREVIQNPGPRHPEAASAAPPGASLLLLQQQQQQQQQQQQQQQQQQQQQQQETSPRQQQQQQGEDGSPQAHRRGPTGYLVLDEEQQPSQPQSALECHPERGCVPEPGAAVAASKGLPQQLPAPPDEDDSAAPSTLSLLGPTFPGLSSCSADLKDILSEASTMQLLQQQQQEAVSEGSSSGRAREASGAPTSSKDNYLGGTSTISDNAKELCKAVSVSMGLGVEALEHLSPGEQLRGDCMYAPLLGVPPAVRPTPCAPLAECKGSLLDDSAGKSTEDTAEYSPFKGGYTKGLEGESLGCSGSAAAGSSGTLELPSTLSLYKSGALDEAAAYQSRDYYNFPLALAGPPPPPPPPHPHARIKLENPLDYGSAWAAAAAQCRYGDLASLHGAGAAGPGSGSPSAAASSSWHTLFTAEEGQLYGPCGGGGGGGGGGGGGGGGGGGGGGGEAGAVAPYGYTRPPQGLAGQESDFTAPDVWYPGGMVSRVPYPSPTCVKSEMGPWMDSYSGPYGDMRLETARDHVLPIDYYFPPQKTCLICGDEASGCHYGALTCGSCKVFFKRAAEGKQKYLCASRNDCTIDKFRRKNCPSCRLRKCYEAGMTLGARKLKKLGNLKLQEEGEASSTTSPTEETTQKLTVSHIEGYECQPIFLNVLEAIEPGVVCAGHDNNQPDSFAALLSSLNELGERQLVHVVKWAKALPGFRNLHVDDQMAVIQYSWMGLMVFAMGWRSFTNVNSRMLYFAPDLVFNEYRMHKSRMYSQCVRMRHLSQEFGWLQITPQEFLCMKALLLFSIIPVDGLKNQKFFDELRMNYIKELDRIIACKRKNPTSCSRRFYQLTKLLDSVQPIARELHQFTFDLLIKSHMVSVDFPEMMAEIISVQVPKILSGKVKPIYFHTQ

O=[N+]([O-])c1c(Cl)c(Cl)c(Cl)c(Cl)c1Cl
inactive and 43.3 µM (active): [6]
active: [2] 27.2 µM and 27.3 µM | [12] 60.8 µM and 48.6 µM
not listed: [17] | [18] | [19]
inactive: all other assays above

C=CC(=O)OCCO
active: [9] 24.7 µM and 27.3 µM
not listed: [2] | [3] | [6] | [7] | [15]
inactive: all other assays above

N#CCCCl
not listed: [2] | [3] | [10] | [11] | [12] | [15]
inactive: all other assays above

CC(C)N(C(=O)SCC(Cl)=C(Cl)Cl)C(C)C
not listed: [2] | [3] | [15] | [18]
inactive: all other assays above

CC(O)CCO (stereo not drawn)
not listed: [2] | [3] | [15]
inactive: all other assays above

O=C1C=CC(=O)C=C1
not listed: [2] | [3] | [4] | [15] | [18]
inactive: all other assays above
